The nature of assay [1]: Validation of Assay for Modulators of Lamin A Splicing (AID 1459; active = well fitted curve in the direction sought with a large enough effect in the signal ratio; the % refers to the signal ratio;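 note: cells exposed to compound for two days before reading; 0% is about no effect; ratio rise marks activators and ratio drop marks inhibitors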). In a few lines:
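Splicing correction is reported by an EGFP-containing lamin A minigene in stably transfected S3 HeLa cells, while DsRed2 controls for viability and nonspecific signal. Cells are exposed to compounds for 48 hrs before the GFP over RFP ratio is taken.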

Assay [2] in a line: qHTS Assay for Lipid Storage Modulators (AID 1519; calls by dose curve; for activity change, negative = inhibition: % is set by controls: 0 for no effect and ±100 for the full control effect). The following applies: Drosophila S3 cells, BODIPY lipid droplet/cell ratio, laser cytometry, cells loaded with oleic acid; for activity change, negative = inhibition: at 57.5 µM (top of the series). In a few lines:
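Cells seeded at 5,000 per well were treated with compounds over a concentration series and loaded with oleic acid (400 uM, as added). Lipid droplet fluorescence (488 nm excitation, 500-530 nm channel) was read by laser-scanning cytometry and normalized to 20 uM Triacsin C.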
A general note: qHTS replaces the single test concentration by a dilution series.

The target in assay [3] is DNA repair nuclease/redox regulator APEX1 (Homo sapiens) (UniProt P27695). As to the kind of experiment: qHTS Validation Assay for Inhibitors of the Human Apurinic/apyrimidinic Endonuclease 1 (APE1) (AID 1705;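 note: TAMRA fluorescence gain over two minutes as APE1 cuts a quenched THF abasic duplex; % is set by controls: 0 for no effect and ±100 for the full control effect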). In a few lines:
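Endonuclease activity of human APE1 is followed as dequenching when the enzyme incises a tetrahydrofuran abasic site in a short duplex labelled 5'-TAMRA/3'-BHQ-2 (50 nM final), after 15 min enzyme–compound preincubation at room temperature.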

Assay [4] can be described thus: Counterscreen for APE1 Inhibitors: Fluorescent Dye Displacement Validation Assay (AID 1707).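 Note: plate controls were ThO with dsDNA and no compound for no effect and ThO without dsDNA for full effect.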 Put shortly: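 Compounds are scored by their ability to displace Thiazole Orange (250 nM) from a 50 nM TAMRA-tagged duplex bearing a tetrahydrofuran abasic site. Buffer is 50 mM Tris-HCl pH7.5, 50mM NaCl, 2 mM MgCl2, 0.01% Tween-20.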
A general note: Counterscreens check selectivity or assay interference.

The target of assay [5] is Endonuclease 4 (Escherichia coli (strain K12)) (UniProt P0A6C1). As to the kind of experiment: Counterscreen for APE1 Inhibitors: qHTS Validation Assay for Inhibitors of Endonuclease IV (AID 1708). Note: % is set by controls: 0 for no effect and ±100 for the full control effect. In a few lines: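 E. coli EndoIV at 2 nM final, preincubated 15 min at room temperature with compound, then 50 nM TAMRA/BHQ-2 THF abasic-site duplex added. Buffer: 50 mM Tris-HCl pH 7.5, 50 mM NaCl, 2 mM MgCl2, 1 mM DTT, 0.01% Tween-20. Kinetic fluorescence increase, third minus first read.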

Assay [6] concerns the target ATP-dependent DNA helicase Q1 (Homo sapiens) (UniProt P46063). As to the kind of experiment: qHTS Validation Assay for Inhibitors of RecQ-Like Dna Helicase 1 (RECQ1) (AID 2353).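 Note: plate controls were DMSO vehicle for no effect and enzyme-free control for full effect.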 Put shortly:
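50 nM RECQ1T1 preincubated 15 min with compound in Tris pH 8.0 buffer with MgCl2, DTT, Tween-20 and 2.5 ug/ml poly(dI-dC); started with 200 nM TAMRA/BHQ-2 forked duplex and 2 mM ATP. Unwinding read as fluorescence (525/598 nm), two reads 2 h apart.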

Assay [7] in a line: Validation screen for small molecules that induce DNA re-replication in MCF 10A normal breast cells (AID 463097). Note: 0% is about no effect; nearly all actives have a fitted effect of over 60% in size. In a few lines: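 DNA re-replication was detected as a rise in nuclei with elevated Hoechst fluorescence after a 48 hr compound exposure of MCF 10A cells at 37 C.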
Assay [8] in a line: Quantitative high throughput screen for delayed death inhibitors of the malarial parasite plastid, 96 hour incubation (AID 488745).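 Note: luciferase-expressing P. falciparum in erythrocytes at 2% hematocrit and 0.1% parasitemia; % is set by controls: 0 for no effect and ±100 for the full control effect; nearly all actives have a fitted effect of over 70% in size.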 In a few lines: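 Infected erythrocytes were added to compound in Albumax-supplemented RPMI 1640 at 0.1% parasitemia and 2% hematocrit (final), incubated 96 h at 37 C under 5% CO2, then luciferase reagent was added and luminescence measured.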
A short description of assay [9]: Quantitative high throughput screen for delayed death inhibitors of the malarial parasite plastid, 48 hour incubation (AID 488752). Note: % is set by controls: 0 for no effect and ±100 for the full control effect; nearly all actives have a fitted effect of over 65% in size. In a few lines: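 Readout is firefly luciferase luminescence from a reporter integrated into the parasite genome, with lower signal taken as inhibited growth. Infected red cells (0.1% parasitemia, 2% hematocrit final) are cultured with compound for one 48 h cycle at 37 C.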

In assay [10] the target is M-phase phosphoprotein 8 (Homo sapiens) (UniProt Q99549). Nature of the assay: qHTS Validation Assay for Inhibitors for MPP8 Chromodomain Interactions with Methylated Histone Tails (AID 488949).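 Note: AlphaScreen signal from MPP8 chromodomain bound to biotinylated H3K9me3 peptide; top concentration of the series differs between compounds; % is set by controls: 0 for no effect and ±100 for the full control effect; nearly all actives have a fitted effect of over 55% in size.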 In a few lines: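 Disruption of the preformed MPP8–trimethyl-H3K9 peptide complex (both 50 nM, 30 min, RT) is measured after 30 min compound exposure, using AlphaScreen proximity beads; aurintricarboxylic acid titration serves as plate control.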

Assay [11] addresses Galactokinase (Homo sapiens) (UniProt P51570). As to the kind of experiment: qHTS Validation Assay for Inhibitors of Human Galactokinase (GALK) (AID 493189). Note: 0% is about no effect. In a few lines:
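Compounds were pin-transferred into ATP buffer, then GALK-galactose mix was added (final 5 nM enzyme, 100 uM galactose, 35 uM ATP). After 1 h at room temperature, remaining ATP was measured luminescently.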

A short description of assay [12]: Validation screen for small molecules that induce DNA re-replication in SW480 colon adenocarcinoma cells (AID 504364). Note: 0% is about no effect. In a few lines:
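250 cells/well; compound pinned in; 48 hr, 37 C, 5% CO2; Hoechst added, 40 min; nuclear fluorescence imaged, 405 ex / 500-530 em; re-replication scored as increase in high-intensity nuclei.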

Assay [13] addresses Thyrotropin-releasing hormone receptor (Homo sapiens) (UniProt P34981). Nature of the assay: qHTS for Small Molecule Agonists and Allosteric Enhancers of Human TRH Receptor: Validation Screen for Agonists (AID 493127;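 active = calcium activation more than 3 SD above the typical response in the agonist read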;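 note: intracellular calcium rise by fluo-8 fluorescence before TRH EC20 addition; 0% is about no effect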). The following applies: TRH receptor agonist cell assay; at 2 µM; stronger effect = higher value. Put shortly:
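Cells 2000/well, 10% FCS, 18 h 33.5C/5% CO2 → fluo-8 Ca dye, RT 30 min–1.5 h → FDSS baseline 10 × 1 s → compound added → 230 cycles (1 s/cycle) agonist mode. TRH controls.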

Assay [14] can be described thus: Primary qHTS for inhibitors of nuclear receptor binding SET domain protein 2 (NSD2) in an isogenic RCH-ACV NSD2 p.E1099K mutant (9B) (AID 1645876). Note: potency is the fitted concentration of half-maximal effect; nearly all actives have a fitted effect of over 70% in size.
Assay [15] in a line: Primary qHTS for inhibitors of nuclear receptor binding SET domain protein 2 (NSD2) in an RCH-ACV wild type WT cells (2C) (AID 1645877). Note: potency is the fitted concentration of half-maximal effect; nearly all actives have a fitted effect of over 70% in size.
Assay [16] can be described thus: qHTS drug screen for cell cycle checkpoint inhibitors in PARPi-resistant BRCA-mutant ovarian cancer cell lines. (AID 1963452; calls by dose curve; note: potency is the fitted concentration of half-maximal effect). The following applies: PEO1/OlaR viability, CellTiter-Glo luminescence, 96 h; for Z-AUC: stronger effect = lower value. In a few lines: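 PEO1, PEO4 and PEO1/OlaR ovarian cancer cells, 600 per well, exposed 96 h at 37C to a dilution series. Viability read by CellTiter-Glo luminescence, normalized to DMSO and empty wells; activity summarized as Z-AUC.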

The nature of assay [17]: qHTS assay to identify inhibitors of the type 1 interferon - major histocompatibility complex class I in skeletal muscle: Counter screen cell viability and HiBit confirmation (AID 1347412). Note: % is set by controls: 0 for no effect and ±100 for the full control effect; nearly all actives have a fitted effect of over 60% in size. The conditions noted are these: iHSKM muscle cells + IFN-b, HiBiT or CellTiter-Glo, 24 h; Viability; at 45.9 µM (top of the series). Put shortly:
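Myoblasts (C25cl48, HLA-B HiBiT) seeded in medium without dexamethasone, IFN-b 4 ng/ml added except unstimulated columns; 1 hr later compounds pinned (12-pt 1:3, top 46 uM final). Incubated 24 hrs, lysed 10 min, luminescence measured.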

Setting [18] is: measured here: cell count channel max response.
Where [19] appears, read: measured here: lipid channel max response.

Results filed as inconclusive are left out. Calls of active or inactive are those of the source. Unless noted, calls come from the whole dose curve; as a rule, active = well fitted curve in the direction sought with a large enough effect; inconclusive = small, poorly fitted or top-dose-only effect, or another doubt; inactive = no such curve, though single readings can be large; an effect the other way counts as inactive or inconclusive.

Sequence of M-phase phosphoprotein 8 (Homo sapiens) (Q99549 whole entry, looked up): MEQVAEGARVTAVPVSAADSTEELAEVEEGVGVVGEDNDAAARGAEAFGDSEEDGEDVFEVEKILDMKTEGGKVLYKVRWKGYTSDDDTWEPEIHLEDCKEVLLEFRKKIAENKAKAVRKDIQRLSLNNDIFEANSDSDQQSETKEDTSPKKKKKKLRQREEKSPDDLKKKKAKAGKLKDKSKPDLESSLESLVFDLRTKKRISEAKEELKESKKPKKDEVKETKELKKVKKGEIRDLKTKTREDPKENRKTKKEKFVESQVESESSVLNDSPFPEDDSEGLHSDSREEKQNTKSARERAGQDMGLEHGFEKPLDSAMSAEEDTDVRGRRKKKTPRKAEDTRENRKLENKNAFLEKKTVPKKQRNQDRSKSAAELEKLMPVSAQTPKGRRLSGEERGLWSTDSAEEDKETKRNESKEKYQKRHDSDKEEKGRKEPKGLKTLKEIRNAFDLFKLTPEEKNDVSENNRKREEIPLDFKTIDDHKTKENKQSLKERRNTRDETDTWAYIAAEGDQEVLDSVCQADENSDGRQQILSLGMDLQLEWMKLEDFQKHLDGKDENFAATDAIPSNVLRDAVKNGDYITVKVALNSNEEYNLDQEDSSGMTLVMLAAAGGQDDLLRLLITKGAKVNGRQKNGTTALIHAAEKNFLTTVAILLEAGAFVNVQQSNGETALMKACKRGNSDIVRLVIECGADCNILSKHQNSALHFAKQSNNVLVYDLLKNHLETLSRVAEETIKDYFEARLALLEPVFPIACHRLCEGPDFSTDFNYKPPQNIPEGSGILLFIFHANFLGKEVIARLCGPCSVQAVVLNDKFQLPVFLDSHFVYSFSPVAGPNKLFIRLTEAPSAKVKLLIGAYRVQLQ
Sequence of Galactokinase (Homo sapiens) (P51570 whole entry, looked up): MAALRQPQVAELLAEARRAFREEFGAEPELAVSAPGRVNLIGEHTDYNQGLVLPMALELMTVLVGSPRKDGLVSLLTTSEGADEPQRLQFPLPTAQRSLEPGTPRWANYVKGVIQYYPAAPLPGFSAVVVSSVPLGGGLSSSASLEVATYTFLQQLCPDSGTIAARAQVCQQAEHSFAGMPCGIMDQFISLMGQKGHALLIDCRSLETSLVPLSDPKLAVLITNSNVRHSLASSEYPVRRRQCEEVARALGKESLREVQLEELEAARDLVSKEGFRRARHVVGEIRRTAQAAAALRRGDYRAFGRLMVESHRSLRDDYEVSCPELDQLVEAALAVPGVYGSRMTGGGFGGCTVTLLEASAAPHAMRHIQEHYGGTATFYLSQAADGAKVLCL
Sequence of DNA repair nuclease/redox regulator APEX1 (Homo sapiens) (P27695 whole entry, looked up): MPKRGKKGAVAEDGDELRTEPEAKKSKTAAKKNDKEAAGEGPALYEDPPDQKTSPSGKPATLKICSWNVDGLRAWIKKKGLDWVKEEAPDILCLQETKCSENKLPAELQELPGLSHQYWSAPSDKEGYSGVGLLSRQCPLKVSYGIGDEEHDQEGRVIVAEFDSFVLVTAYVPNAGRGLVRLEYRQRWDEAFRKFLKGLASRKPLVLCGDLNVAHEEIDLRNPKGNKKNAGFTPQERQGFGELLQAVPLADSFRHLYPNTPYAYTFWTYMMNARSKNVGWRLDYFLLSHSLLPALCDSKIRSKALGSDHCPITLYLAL
Sequence of ATP-dependent DNA helicase Q1 (Homo sapiens) (P46063 whole entry, looked up): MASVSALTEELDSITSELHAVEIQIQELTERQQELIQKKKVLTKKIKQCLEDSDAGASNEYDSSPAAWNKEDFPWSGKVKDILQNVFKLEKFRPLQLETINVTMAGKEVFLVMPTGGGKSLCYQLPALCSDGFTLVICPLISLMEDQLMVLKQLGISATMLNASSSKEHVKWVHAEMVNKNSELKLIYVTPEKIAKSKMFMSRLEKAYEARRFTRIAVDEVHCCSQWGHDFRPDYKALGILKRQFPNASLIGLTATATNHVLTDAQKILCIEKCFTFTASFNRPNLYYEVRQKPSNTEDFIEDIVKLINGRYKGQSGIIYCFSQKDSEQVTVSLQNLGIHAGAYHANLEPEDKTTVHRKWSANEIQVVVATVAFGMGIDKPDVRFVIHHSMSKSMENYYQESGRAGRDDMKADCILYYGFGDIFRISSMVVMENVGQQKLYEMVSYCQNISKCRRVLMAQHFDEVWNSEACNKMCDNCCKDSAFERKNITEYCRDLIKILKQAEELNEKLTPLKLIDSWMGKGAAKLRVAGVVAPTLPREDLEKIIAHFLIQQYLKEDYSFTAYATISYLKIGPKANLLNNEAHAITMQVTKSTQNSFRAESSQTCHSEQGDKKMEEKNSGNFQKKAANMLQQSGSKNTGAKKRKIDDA
Sequence of Thyrotropin-releasing hormone receptor (Homo sapiens) (P34981 whole entry, looked up): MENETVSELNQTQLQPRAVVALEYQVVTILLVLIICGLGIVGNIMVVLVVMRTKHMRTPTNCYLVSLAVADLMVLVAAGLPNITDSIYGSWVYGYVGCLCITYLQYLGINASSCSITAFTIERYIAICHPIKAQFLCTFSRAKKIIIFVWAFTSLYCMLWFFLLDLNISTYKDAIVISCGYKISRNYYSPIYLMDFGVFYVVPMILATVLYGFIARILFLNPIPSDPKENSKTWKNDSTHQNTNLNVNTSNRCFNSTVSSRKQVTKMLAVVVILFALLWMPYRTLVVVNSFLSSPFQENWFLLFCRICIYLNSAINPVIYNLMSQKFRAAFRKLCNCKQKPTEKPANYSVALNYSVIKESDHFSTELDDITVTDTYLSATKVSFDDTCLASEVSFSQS

Consider `Cc1cn([C@H]2C[C@@H](N=[N+]=[N-])[C@@H](CO)O2)c(=O)[nH]c1=O`, for which the outcome in [1], in [5], in assay [7], in assay [11] and in [12] was inactive. Moreover, the activity change, negative = inhibition in assay [2] was 0.117% (inactive). The max response in assay [2] (setting [18]) is -9.17%; in assay [2] (setting [19]), -8.16%. The Potency result in assay [3], in [4], in assay [6], in assay [8], in assay [9] and in assay [10] was “inactive” throughout.

Regarding `COc1c2c(nc3ccccc13)OC(C(C)(O)CO)C2` (centres undefined), the outcome in [1], in assay [5], in [7], in [11] and in [12] was inactive. In assay [2], the activity change, negative = inhibition was 1.22% (inactive). In addition, the max response in assay [2] (setting [18]) is -18%; in assay [2] (setting [19]), -12.2%. The Potency entry in assay [3], in assay [4], in assay [6], in assay [8], in assay [9] and in [10] was “inactive” each time. Moreover, in assay [13], the activation was 0.812% (inactive).

As for `CN1C(=O)CCC1c1cccnc1` (centres undefined), the compound was classed as inactive in assay [1], in assay [5], in [7], in assay [11] and in assay [12]. In [2], the activity change, negative = inhibition is 10.8% (inactive). Further, the max response is -1.85% in assay [2] (setting [18]) and 10.6% in assay [2] (setting [19]). The Potency result in assay [3], in assay [4], in assay [6], in assay [9] and in [10] was “inactive” each time. For the same compound, the activation in assay [13] was 1.19% (inactive).

Regarding `COc1nnc2ccc(N3CCC(c4ccc(OCCN5CCN(C)C(=O)[C@H]5C)cc4)CC3)nn12`, the Potency in assay [14] is 66.1 nM (active); in assay [15], 52.5 nM (active); in assay [16], 195 nM (active). The Z-AUC in [16] (measured here: PEO1 parental Z-AUC) was -1.72; in assay [16] (measured here: PEO4 Z-AUC), -1.83. In addition, the activity change, negative = inhibition in assay [17] is 14.1% (inactive).

Consider `O=C(O)CC[C@H](NC(=O)c1ccccc1C(=O)O)C(=O)O`, for which the compound was classed as inactive in [1], in assay [5], in assay [7], in [11] and in [12]. Also, in [2], the activity change, negative = inhibition is -0.627% (inactive). Moreover, the max response is 34.2% in [2] (setting [18]) and 31.2% in [2] (setting [19]). Further, the Potency result in [3], in assay [4], in [6], in assay [8], in assay [9] and in assay [10] was “inactive” each time. In assay [13], the activation is 0.188% (inactive).

For `CNC(=O)[C@H]1O[C@@H](n2cnc3c(NCc4cccc(I)c4)ncnc32)[C@H](O)[C@H]1O`, the outcome in [1], in assay [5], in assay [7], in assay [11] and in [12] was inactive. For the same compound, in assay [2], the activity change, negative = inhibition is 1.11% (inactive). In addition, the max response came out at 54.7% in [2] (setting [18]) and 56.8% in [2] (setting [19]). Moreover, the Potency result in [3], in assay [4], in [6], in assay [8], in [9] and in assay [10] was “inactive” in each case. In addition, in assay [13], the activation was 1.38% (inactive).

The values above are taken from PubChem BioAssay (NCATS).
